Out of some 310,000 compounds screened, about 2,200 (0.71%) showed an effect of 50% or more. The effect is printed as a negative number. Shown is part of a subset that was picked to be rich in strong results.
What follows are compounds tested against human ether-à-go-go-related gene (hERG) potassium channel (human, UniProt Q12809) (assay: primary screen, population patch clamp on CHO cells stably expressing hERG; higher = less effect of the substance).
human ether-à-go-go-related gene (hERG) potassium channel, sequence (Q12809 whole entry, looked up): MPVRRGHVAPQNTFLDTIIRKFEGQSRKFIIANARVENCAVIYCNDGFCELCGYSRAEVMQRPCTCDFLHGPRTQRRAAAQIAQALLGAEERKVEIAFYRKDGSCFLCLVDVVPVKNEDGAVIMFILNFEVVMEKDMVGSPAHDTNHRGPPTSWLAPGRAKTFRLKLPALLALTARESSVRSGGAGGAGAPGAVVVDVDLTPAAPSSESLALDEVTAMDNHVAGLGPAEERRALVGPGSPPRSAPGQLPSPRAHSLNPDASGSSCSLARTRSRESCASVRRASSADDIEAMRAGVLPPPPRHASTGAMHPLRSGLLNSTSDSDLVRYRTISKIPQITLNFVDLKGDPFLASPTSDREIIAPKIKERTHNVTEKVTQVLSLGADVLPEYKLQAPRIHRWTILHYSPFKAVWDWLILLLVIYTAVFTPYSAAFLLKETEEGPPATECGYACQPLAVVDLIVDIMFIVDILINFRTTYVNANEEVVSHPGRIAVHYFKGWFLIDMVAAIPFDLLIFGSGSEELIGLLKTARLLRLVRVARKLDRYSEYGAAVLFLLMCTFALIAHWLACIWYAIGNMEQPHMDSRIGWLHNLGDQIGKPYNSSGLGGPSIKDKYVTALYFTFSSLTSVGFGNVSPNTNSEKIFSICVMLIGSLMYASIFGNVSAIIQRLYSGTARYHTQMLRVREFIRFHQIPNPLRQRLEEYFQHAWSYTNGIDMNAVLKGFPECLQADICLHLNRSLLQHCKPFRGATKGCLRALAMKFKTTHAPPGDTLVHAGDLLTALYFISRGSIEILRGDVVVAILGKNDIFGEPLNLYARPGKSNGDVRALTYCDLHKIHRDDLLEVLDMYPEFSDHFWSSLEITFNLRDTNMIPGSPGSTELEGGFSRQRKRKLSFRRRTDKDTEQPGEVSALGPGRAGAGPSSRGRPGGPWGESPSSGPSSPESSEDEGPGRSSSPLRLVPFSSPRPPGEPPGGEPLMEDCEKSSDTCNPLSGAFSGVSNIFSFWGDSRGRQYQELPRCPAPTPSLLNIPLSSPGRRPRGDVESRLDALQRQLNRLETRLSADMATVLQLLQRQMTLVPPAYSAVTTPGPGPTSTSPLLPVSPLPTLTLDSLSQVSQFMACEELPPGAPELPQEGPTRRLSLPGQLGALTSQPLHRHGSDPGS

Question: With CCCCCCSc1nnc(N)s1 as the compound, how does the “hERG current change (%, negative = inhibition) at 1uM” value read?
Answer: The value was 7.6%.

Question: Which “hERG current change (%, negative = inhibition) at 1uM” value does the source give for O=C(NCc1ccc(C(=O)N2CCC3(CC2)OCCO3)cc1)c1ccc2c(c1)OCO2 here?
Answer: The value was 5.42%.

Question: CCc1nn(CC(=O)NCCCN2CCOCC2)c(=O)c2cc3sccc3n12 was tested. Which “hERG current change (%, negative = inhibition) at 1uM” value did it give?
Answer: The value was 15.6%.

Question: How did the “hERG current change (%, negative = inhibition) at 1uM” value turn out when CCN(CC)CCSc1nnc2c3ccccc3n(CCc3ccccc3)c2n1 was run?
Answer: The value was -18.1%.

Question: Clc1ccc2c(NCc3ccco3)ncnc2c1 was tested. Which “hERG current change (%, negative = inhibition) at 1uM” value did it give?
Answer: The value was -1.55%.

Question: How did the “hERG current change (%, negative = inhibition) at 1uM” value turn out when O=C1CCCc2c1nn(-c1ccccc1)[n+]2[O-] was run?
Answer: Its value is 6.47%.

Question: With Cc1cccn2c(=O)c3cc(S(=O)(=O)c4ccc(Br)cc4)c(=N)n(C4CCCC4)c3nc12 as the compound, how does the “hERG current change (%, negative = inhibition) at 1uM” value read?
Answer: The value was 14.5%.

Question: Which “hERG current change (%, negative = inhibition) at 1uM” value does the source give for Cc1ncc(S(=O)(=O)c2ccccc2)c(-c2ccccc2Cl)n1 here?
Answer: The value was 2.7%.

Question: For Br.COc1ccccc1NS(=O)(=O)c1cc(N2Cc3ccccc3C2=N)ccc1N1CCOCC1, which “hERG current change (%, negative = inhibition) at 1uM” value is on record?
Answer: Its value is -61.2%.

Question: With Cc1ccc([N+](=O)[O-])cc1NC(=O)c1ccccc1 as the compound, how does the “hERG current change (%, negative = inhibition) at 1uM” value read?
Answer: The value was 0.0028%.

Question: With CCOc1ccccc1NC(=S)N(CCCN1CCOCC1)Cc1cn(C)c2ccccc12 as the compound, how does the “hERG current change (%, negative = inhibition) at 1uM” value read?
Answer: The value was 5.62%.

Question: Which “hERG current change (%, negative = inhibition) at 1uM” value does the source give for COCCCn1c(C(=O)NCCN2CCOCC2)cc2c(=O)n3cccc(C)c3nc21 here?
Answer: The value was 6.14%.

Question: How did the “hERG current change (%, negative = inhibition) at 1uM” value turn out when Cc1ccccc1CCN1CCCC(CN(C)C(=O)C(=O)c2ccco2)C1 (stereo not shown) was run?
Answer: The value was -17.7%.

Question: How did the “hERG current change (%, negative = inhibition) at 1uM” value turn out when C/C(=N\O)c1ccc2c(c1)CC(C)O2 (stereo not shown) was run?
Answer: Its value is 13.6%.

Question: COc1cc(O)c(C(CCN2CCOCC2)c2ccc3c(c2)OCO3)c(OC)c1 (stereo not shown) was tested. Which “hERG current change (%, negative = inhibition) at 1uM” value did it give?
Answer: The value was -45.7%.

Question: With O=C(NC1CCCN(c2ccc(C(F)(F)F)cn2)C1)c1ccnc(Cl)c1 (stereo not shown) as the compound, how does the “hERG current change (%, negative = inhibition) at 1uM” value read?
Answer: Its value is -9.21%.

Question: How did the “hERG current change (%, negative = inhibition) at 1uM” value turn out when CCN1C(=O)[C@H]2[C@@H](c3ccc(Cl)cc3)N3C(=O)CN(Cc4ccccc4)C(=O)[C@@]3(C)[C@H]2C1=O was run?
Answer: The value was 10.9%.

Question: COc1ccc(C(CNC(=O)CN2C(=O)NC3(CCCC3)C2=O)N(C)C)cc1 (stereo not shown) was tested. Which “hERG current change (%, negative = inhibition) at 1uM” value did it give?
Answer: The value was 13.2%.

Question: For Cc1ccc(C)c(S(=O)(=O)NCC(=O)NCc2ccco2)c1, which “hERG current change (%, negative = inhibition) at 1uM” value is on record?
Answer: Its value is 4.55%.

Question: With COC(=O)c1ccc(CN2CCC(CO)(CCOc3ccccc3)CC2)cc1 as the compound, how does the “hERG current change (%, negative = inhibition) at 1uM” value read?
Answer: Its value is -81.7%.

Question: How did the “hERG current change (%, negative = inhibition) at 1uM” value turn out when Cc1cc(C)c(NC(=O)CCCSc2nnc(N)s2)c(C)c1 was run?
Answer: Its value is -4.26%.

Question: Which “hERG current change (%, negative = inhibition) at 1uM” value does the source give for CCOc1ccc(CN2CCN(Cc3ccc(C)o3)CC2CCO)cc1 (stereo not shown) here?
Answer: Its value is -87.8%.

Question: With COc1cc(Nc2c3c(nc4ccccc24)CCC3)cc(OC)c1OC as the compound, how does the “hERG current change (%, negative = inhibition) at 1uM” value read?
Answer: The value was -19.4%.

Question: For COc1ccc(/C=C(/NC(=O)c2ccccc2)C(=O)NCc2ccncc2)cc1, which “hERG current change (%, negative = inhibition) at 1uM” value is on record?
Answer: The value was -12.6%.

Question: How did the “hERG current change (%, negative = inhibition) at 1uM” value turn out when COc1ccc(NC2CCCN(C(=O)CSc3ccccc3)C2)cc1OC (stereo not shown) was run?
Answer: Its value is 4.34%.

Question: Cl.Clc1ccc(CN2C3=NCCCN3c3ccccc32)c(Cl)c1 was tested. Which “hERG current change (%, negative = inhibition) at 1uM” value did it give?
Answer: The value was -28.2%.

Question: How did the “hERG current change (%, negative = inhibition) at 1uM” value turn out when CCOC(=O)n1c(=O)n(Cc2ccccc2Cl)c2ccccc21 was run?
Answer: Its value is 10.3%.

Question: For Cl.Clc1ccc(CN2C3=NCCCN3c3ccccc32)cc1Cl, which “hERG current change (%, negative = inhibition) at 1uM” value is on record?
Answer: The value was -51.4%.

Question: Which “hERG current change (%, negative = inhibition) at 1uM” value does the source give for O=C(CC(=O)N/N=C/c1ccccc1)NCc1ccccc1 here?
Answer: Its value is 8.85%.

Question: Cc1nn(CC(=O)Nc2cccnc2)c(=O)c2ccccc12 was tested. Which “hERG current change (%, negative = inhibition) at 1uM” value did it give?
Answer: The value was -9.14%.

Question: Which “hERG current change (%, negative = inhibition) at 1uM” value does the source give for COc1ccc(Br)cc1C(=O)Nc1cccc(C)c1C here?
Answer: The value was 2.14%.

Question: How did the “hERG current change (%, negative = inhibition) at 1uM” value turn out when CSc1nc2nc3c(c(=O)n2[nH]1)CCC3 was run?
Answer: Its value is 1.88%.

Question: Which “hERG current change (%, negative = inhibition) at 1uM” value does the source give for O=C(CNC(=O)/C(=C\c1ccc(F)cc1)NC(=O)c1ccccc1)OCc1ccccc1 here?
Answer: The value was -69%.

Question: Which “hERG current change (%, negative = inhibition) at 1uM” value does the source give for O=C(Oc1coc(CSc2ncccn2)cc1=O)c1ccc(Br)o1 here?
Answer: The value was 11.6%.

Question: How did the “hERG current change (%, negative = inhibition) at 1uM” value turn out when Cc1ccc(CN2C3CCCC2CC(NC(=O)c2ccc(F)cc2)C3)cc1 (stereo not shown) was run?
Answer: The value was -77%.

Question: With N=c1c(C(=O)NCc2ccc(F)cc2)cc2c(=O)n3ccccc3nc2n1Cc1ccco1 as the compound, how does the “hERG current change (%, negative = inhibition) at 1uM” value read?
Answer: Its value is -85%.

Question: For CCn1c(SCC(=O)Nc2ccc(C)cc2)nc2nc3c(cc2c1=O)COC(C)(C)C3, which “hERG current change (%, negative = inhibition) at 1uM” value is on record?
Answer: The value was -76.5%.

Question: How did the “hERG current change (%, negative = inhibition) at 1uM” value turn out when O=C(/C=C/c1ccc(Cl)cc1)NCc1ccncc1 was run?
Answer: The value was 9.09%.

Question: For COc1ccc(-c2nn(-c3ccccc3)cc2/C=N/Nc2ccc3ccccc3n2)cc1OC, which “hERG current change (%, negative = inhibition) at 1uM” value is on record?
Answer: Its value is 7.59%.

Question: For CCCCN1C2=NC(c3ccccc3)CN2c2ccccc21.Cl (stereo not shown), which “hERG current change (%, negative = inhibition) at 1uM” value is on record?
Answer: Its value is -50.5%.

Question: How did the “hERG current change (%, negative = inhibition) at 1uM” value turn out when CC(=O)N1CCN(Cc2nc3cc(NC(=O)Nc4ccccc4)ccc3n2C)CC1 was run?
Answer: The value was 15.5%.

Question: OCCCC1CCCCN1Cc1nc(Cc2ccccc2Cl)no1 (stereo not shown) was tested. Which “hERG current change (%, negative = inhibition) at 1uM” value did it give?
Answer: The value was -65.5%.

Question: CCOc1ccc(-n2c(-c3ccc(Br)cc3)c[n+]3c2CCCCC3)cc1.[Br-] was tested. Which “hERG current change (%, negative = inhibition) at 1uM” value did it give?
Answer: The value was -46.5%.

Question: For O=C(CSc1nnc(COc2ccc(Cl)cc2)o1)NC1CCCCC1, which “hERG current change (%, negative = inhibition) at 1uM” value is on record?
Answer: The value was -2.69%.

Question: How did the “hERG current change (%, negative = inhibition) at 1uM” value turn out when N=c1c(C(=O)NCCc2ccccc2)cc2c(=O)n3ccccc3nc2n1CCCN1CCOCC1 was run?
Answer: Its value is -77.8%.

Question: With CCOCCCn1c(=NC(=O)c2ccc(OC)c(OC)c2)c(C#N)cc2c(=O)n3cccc(C)c3nc21 as the compound, how does the “hERG current change (%, negative = inhibition) at 1uM” value read?
Answer: The value was -11%.

Question: With COC(=O)Nc1nc2c(C)cccc2s1 as the compound, how does the “hERG current change (%, negative = inhibition) at 1uM” value read?
Answer: The value was -4.56%.

Question: With Cn1cc(CC(=O)N2CCN(c3ccc(Cl)cc3)CC2)c2ccccc21 as the compound, how does the “hERG current change (%, negative = inhibition) at 1uM” value read?
Answer: The value was -0.545%.

Question: How did the “hERG current change (%, negative = inhibition) at 1uM” value turn out when COc1cccc(CCNC(=O)c2ccc(C#N)cc2)c1 was run?
Answer: The value was 8.19%.

Question: How did the “hERG current change (%, negative = inhibition) at 1uM” value turn out when O=C(c1ccccc1)C1CCN(CC(=O)N2CCN(c3ccccc3)CC2)CC1 was run?
Answer: Its value is 10.9%.

Question: O=C(CN1C(=O)/C(=C/c2ccccc2F)Sc2ccccc21)N1CCN(c2ccccn2)CC1 was tested. Which “hERG current change (%, negative = inhibition) at 1uM” value did it give?
Answer: The value was 12.8%.

Question: With COc1ccc(-c2nc(CN3CCCC(C(=O)NC4CCCC4)C3)c(C)o2)cc1 (stereo not shown) as the compound, how does the “hERG current change (%, negative = inhibition) at 1uM” value read?
Answer: Its value is -53.5%.

Question: For O=C(Nc1cccc(Oc2ccc3c(c2)C(=O)NC3=O)c1)c1cccs1, which “hERG current change (%, negative = inhibition) at 1uM” value is on record?
Answer: The value was -2.79%.

Question: With COc1cc(OC)c(C2=NOC(C(=O)N3CCN(C(=O)c4ccco4)CC3)C2)cc1Cl (stereo not shown) as the compound, how does the “hERG current change (%, negative = inhibition) at 1uM” value read?
Answer: Its value is -12.8%.

Question: How did the “hERG current change (%, negative = inhibition) at 1uM” value turn out when COc1cccc(CNC(=O)CCC2CCCN(c3cc(C)nc(N4CCCC4)n3)C2)c1 (stereo not shown) was run?
Answer: The value was -74%.

— publication PMC4336329 (PLoS ONE, 2015)
